# Sampled rows, rich in hits. Any-hit rate of the full collection: about 4.1%.
# AMA1-RON2 inh: disrupts binding of P. falciparum AMA1 to RON2 | Potency, µM (doses to about 58.2 µM), inactives show top-dose activity change, negative = inhibition, hits mostly inhibitors | AlphaScreen AMA1-biotinylated RON2 peptide binding | AID 720542 | 360,000 compounds, 0.2% hits;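 note: 0% = vehicle wells and -100% = peptide control; nearly all actives have a fitted effect of over 45% in size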
#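 AMA1 (3D7) with his tag at 25 nM final met compounds first, then biotinylated RON2 peptide at 25 nM; detection used donor plus acceptor beads, 10 µg/mL apiece, read by AlphaScreen after 30 min at room temperature.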
# AmpC inh no detg: inhibitors of E. coli AmpC beta-lactamase without detergent; 330,000 compounds, 0.52% hits; P00811; Potency, µM (doses to about 57.1 µM), for inactives: top-dose activity change, negative = inhibition, hits mostly inhibitors; AmpC nitrocefin hydrolysis, absorbance 480 nm, 0.0001% Triton;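 note: plate controls were no compound for no effect and no enzyme for full effect; nearly all actives have a fitted effect of over 20% in size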
# Target sequence (P00811 whole entry, looked up): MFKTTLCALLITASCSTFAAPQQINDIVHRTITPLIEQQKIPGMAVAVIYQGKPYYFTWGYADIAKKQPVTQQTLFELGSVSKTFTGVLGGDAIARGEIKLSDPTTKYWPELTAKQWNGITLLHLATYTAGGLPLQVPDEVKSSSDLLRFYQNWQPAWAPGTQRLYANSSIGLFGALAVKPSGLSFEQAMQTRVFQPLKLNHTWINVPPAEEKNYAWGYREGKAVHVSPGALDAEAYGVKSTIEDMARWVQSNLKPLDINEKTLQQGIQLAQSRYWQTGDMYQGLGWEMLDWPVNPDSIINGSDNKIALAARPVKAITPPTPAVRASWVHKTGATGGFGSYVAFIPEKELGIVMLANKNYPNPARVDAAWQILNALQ
#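 AmpC (5.3 nM in the dispensed reagent) in 20 mM phosphate pH 7.0 with 0.01% (detergent screen) or 0.0001% Triton X-100 was preincubated with compounds for 15 min at room temperature. Nitrocefin was then added from an 800 uM solution, and hydrolysis was followed at 480 nm.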
# FMDV antiviral: foot and mouth disease virus antiviral activity; 410,000 compounds, 1.2% hits; Potency, µM (highest dose often 57.9 µM), without a hit: top-dose activity change, negative = inhibition, hits mostly inhibitors; FMDV antiviral cell-based qHTS; calls by dose curve; tested in HEK293T cells; note: read-out not given here; nearly all actives have a fitted effect of over 45% in size
# Sm TGR block: S. mansoni TGR enzyme inhibition | Q962Y6 | purified TGR, DTNB reduction, TNB absorbance 405 nm | Potency, µM (titrated, usually from 114 µM), for inactives: at the highest dose activity change, negative = inhibition, hits mostly inhibitors | 360,000 compounds, 3% hits | AID 485364; note: nearly all actives have a fitted effect of over 60% in size
#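 Kinetic colorimetric format: TGR-catalysed, NADPH-driven DTNB reduction monitored via TNB absorbance. Enzyme dispensed at 20 nM; compound exposure 15 min at room temperature before reaction start.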
# AmpC inh detg: AmpC beta-lactamase inhibition with detergent present. 370,000 compounds, 0.041% hits. P00811. AmpC hydrolysis of nitrocefin, absorbance 480 nm, 0.01% Triton. Potency, µM (highest dose often 114 µM), inactives show at the highest dose activity change, negative = inhibition, usual class: inhibitors. AID 485294;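 note: 0% = no-compound wells and -100% = no-enzyme wells; nearly all actives have a fitted effect of over 25% in size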
#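 20 mM phosphate pH 7.0 + 0.01% (detergent screen) or 0.0001% Triton X-100; 5.3 nM AmpC reagent; cpd preinc 15 min RT; nitrocefin (800 uM stock) to start; A480 q20 s × 4 min; Activity was normalised to no-enzyme and no-compound control wells.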
# Starred values were filed as active, the others as inactive; ? = inconclusive; . = no result given; [ ] = dose if it differs, or a comment. Unless noted, calls come from the whole dose curve; as a rule, active = well fitted curve in the direction sought with a large enough effect; inconclusive = small, poorly fitted or top-dose-only effect, or another doubt; inactive = no such curve, though single readings can be large; an effect the other way counts as inactive or inconclusive. Unless noted, % is set by controls: 0 for no effect and ±100 for the full control effect; potency is the fitted concentration of half-maximal effect.
SMILES,AMA1-RON2 inh,AmpC inh no detg,FMDV antiviral,Sm TGR block,AmpC inh detg
CC1(C)CC(N2CCOCC2)=CC(=[N+]2CCOCC2)C1,13.8%,-10.3%[11.4 µM],-9.0%,44.7µM*,?
COc1ccccc1CNC(=O)C1CCN(c2nn3c(=O)cc(C)nc3s2)CC1,.,.,10.5%,-7.9%,-6.2%
O=C(Cc1c[nH]c2ccccc12)N1CCC(n2c(C3CCCO3)nc3cc(C(F)(F)F)ccc32)CC1 (centres undefined),.,.,-5.8%,.,.
CCC1CN(CC(=O)NC(C)CO)Cc2cc(OC)ccc2O1 (centres undefined),.,.,4.2%,.,.
Cc1ccc(C)c(S(=O)(=O)Nc2ccc(O)c(Sc3ncn[nH]3)c2)c1,28.9%,-35.6%,8.8%,50.1µM*,-0.1%
C#Cc1cccc(Nc2nc(NCc3ccccc3OC)nc3ccsc23)c1,-16.4%,.,31.6µM*,.,.
COc1ccc(NCc2cccn2-c2nnc(N3CCC(C)CC3)s2)c(OC)c1,.,.,2µM*,-12.6%,-1.7%
O=c1c(C(c2ccc(Cl)cc2)c2c(O)nc3n(c2=O)CCS3)c(O)nc2n1CCS2,-3.1%,-22.2%,-20.8%,-0.6%,-0.7%
CC(C)CCNC(=O)c1ccc2c(c1)nc1n2CCCCC1,.,.,-24.6%,1.3%,19.3%
O=c1c2nncn2ccn1-c1ccc(F)c(F)c1,.,.,-15.9%,1.8%,15.5%
COc1cc(NC(=O)CSc2nc3ccccc3cc2C)c(C(=O)O)cc1OC,14.9%,-22.2%,-19.9%,6.6%,-8.5%
Cc1ccc(NC(=O)C2CCCN(c3ncnc4c3nc3n4CCCCC3)C2)cc1F (centres undefined),.,.,?,-4.2%,19.9%
CC#CC#Cc1cccc(=O)o1,-10.2%,-6.7%,-25.6%,20µM*,2.7%
CC1CCCN(C(=O)C(C)Nc2cc(Cl)ccc2N2CCOCC2)C1 (centres undefined),-19.9%,167.3%,-13.7%,39.8µM*,-1.3%
COc1ccc(CCC(=O)NCc2ccco2)cc1,10.3%,-36.1%,-14.6%,56.2µM*,-14.1%
CCN(CC)C1CC(=O)N(c2ccc(Br)cc2)C1=O (centres undefined),1.4%,-35.5%,1.2%,7.08µM*,-0.2%
Fc1ccc(C2=NNC(=NCc3ccccc3)SC2)cc1F,22.2%,17.8µM*,0.0%,-11.5%,0.3%
CCOC(=O)c1oc2ccccc2c1NC(=O)CCl,3.5%,-10.3%,?,5.62µM*,-0.5%
CN(Cc1ccco1)c1nc(-c2cccnc2)nc2ccccc12,.,.,-6.7%,.,.
Cc1ccc(F)cc1CNC(=O)c1sc2ncnc(NCC3CCCO3)c2c1C (centres undefined),.,.,-18.5%,.,.
COc1ccc(CN2C(=O)[C@@H]3C(c4ccc(F)cc4)=NO[C@@H]3C2=O)cc1,0.7%,-23.6%,4.8%,-24.9%,2.3%
COCCn1nnnc1C(c1ccccc1OC)N1CCN(c2ccccc2)CC1 (centres undefined),-4.5%,58.0%,-6.1%,-31.0%,?
COc1cc(NC(=O)N2CCN(c3cc(-c4noc(C)n4)ccc3C)CC2)cc(OC)c1OC,.,.,-2.0%,0.1%,2.5%
COC(=O)N1C(=O)[C@](c2ccccc2)(C2CCCCC2)N1C(=O)OC,4.6%,66.6%,-25.8%,5.01µM*,4.1%
Cc1ccc(C)c(NC(=S)NCc2ccc3[nH]c4c(c3c2)CCCC4)c1,28.2%,35.5µM*,-14.1%,-23.9%,-4.8%
SMILES,AMA1-RON2 inh,AmpC inh no detg,FMDV antiviral,Sm TGR block,AmpC inh detg
Cc1cc(-c2csc(NC(=O)c3ccc(=O)[nH]c3)n2)c(C)n1Cc1ccco1,8.3%,-23.1%,-25.1%,44.7µM*,3.6%
Cc1ccc(-n2nnnc2Sc2ccc(S(=O)(=O)NCCN(C)C)cc2[N+](=O)[O-])cc1,-4.5%,58.2%,12.6µM*,25.1µM*,-11.3%
COc1ccc(NS(=O)(=O)c2cccc(-c3n[nH]c(=S)n3Cc3ccccc3)c2)cc1,97.9%,12.6µM*,11.6%,1.8%,?
COc1ccc(/C=C/c2cc(C(=O)O)c3ccccc3n2)cc1,9.0%,-5.6%,2.82µM*,-1.7%,-4.2%
CCCCC(=O)Nc1ccc2nc(SCC(=O)N3CCc4ccccc43)sc2c1,.,.,-10.5%,1.6%,-3.1%
COc1ccccc1-n1cc(C(=O)NCCN2Cc3ccccc3OC(c3ccsc3)C2)cn1 (centres undefined),.,.,-9.3%,.,.
CCOC(=O)[C@]12Cc3c(cc(OC)c(OC)c3OC)[C@H]1N(C)C(=O)c1ccccc12,-5.8%,.,-24.4%,.,.
COc1cccc(CNc2sc3c(c2C(=O)Nc2ccc(OC)cc2OC)CCC3)c1,.,.,-9.1%,?,2.7%
O=c1[nH]c(Nc2ccc(F)cc2)cc2ccccc12,2.3%,-31.3%,-14.6%,35.5µM*,-6.4%
COc1cccc(-c2nc(CS(=O)CC(=O)NC3CCCCC3)c(C)o2)c1 (centres undefined),4.6%,83.8%,39.3%,17.8µM*,?
O=C(NCc1cccnc1)c1ccc(-c2cc(Cl)ccc2Cl)o1,0.0%,83.4%,0.0%,39.8µM*,3.8%
O=c1c(C(c2ccc(Cl)cc2)c2c(O)nc3n(c2=O)CCCS3)c(O)nc2n1CCCS2,0.4%,-13.9%,3.8%,1.78µM*,2.7%
CCOC(=O)C1CCN(C(c2ccc(SC)cc2)c2c(O)cc(C)n(Cc3ccco3)c2=O)CC1 (centres undefined),.,.,-28.4%,5.01µM*,16.2%
COc1ccc(S(=O)(=O)N(CC(=O)Nc2ccc(OC)cc2OC)c2ccc(Cl)cc2)cc1,.,.,3.16µM*,9.1%,10.0%
CCN(CC)c1ccc(N)cc1,11.2µM*,-6.4%,?,-19.9%,-3.2%
O=C(c1ccccc1Cl)N1CCN(CCc2ccccn2)CC1,.,.,-12.9%,3.0%,-4.6%
CN(/N=C/c1ccc([N+](=O)[O-])o1)c1ccccc1,12.6µM*,-22.7%,0.0%,-26.4%,4.4%
O=C(O)c1cc(O)c2c(c1)[C@@H]([C@H]1c3cc(C(=O)O)cc(O)c3C(=O)c3c(O[C@@H]4O[C@H](CO)[C@@H](O)[C@H](O)[C@H]4O)cccc31)c1cccc(OC3O[C@H](CO)[C@@H](O)[C@H](O)[C@H]3O)c1C2=O (some centres undefined),?,1.41µM*,-11.2%,?,?
CC1(C)C(/C=C/C=C/C=C/C=C2\N(CCCCS(=O)(=O)O)c3ccc4ccccc4c3C2(C)C)=[N+](CCCCS(=O)(=O)[O-])c2ccc3ccccc3c21,8.91µM*,.,?,.,.
COc1ccc(SCc2cc(=O)c3cc(Cl)ccc3[nH]2)cc1,.,.,?,3.1%,15.4%
CCOc1ccc(-c2nnc(SCC(=O)c3ccccc3)n2-c2ccccc2)cc1,.,.,-18.3%,6.4%,0.2%
COc1ccccc1C(=O)Nc1nnc2n1CCS2,.,.,42.8%,10.7%,0.8%
COC(=O)[C@@H]1CCCN1Cc1ccc2c(c1)CN(Cc1ccccc1C)CCO2,.,.,-10.1%,.,.
N#C/C(=C/c1ccc(N2CCCCC2)o1)c1cccc(F)c1,-5.1%,-20.0%,-13.5%,2.51µM*,?
COc1ccc(CN2Cc3cnnn3-c3ccccc3C2C#N)cc1 (centres undefined),2.9%,.,25.1µM*,.,.
Cc1ccc(-c2nc(C)c(CCNS(=O)(=O)c3ccccc3F)s2)cc1,.,.,24.6%,0.7%,2.5%
